The list is not random: actives were taken first. Their share in the collection is about 1.9%.
ATG4B inh: ATG4B protease inhibitors, primary screen, biochemical, fluorescence, uHTS. ATG4B cleavage of LC3-PLA2, NBD-HPC fluorescence, 1 h. inhibition, % at 8.33 µM. 340,000 compounds, 0.51% hits. Cysteine protease ATG4B (Homo sapiens), Q9Y4P1; in the data active = inhibition above about 40%
NSD2 HMT inh: NSD2 histone methyltransferase inhibitors, primary screen, biochemical, AlphaScreen, single concentration, set 2 | 310,000 compounds, 0.54% hits | inhibition, % at 12.5 µM | AID 743445, 2014 | Histone-lysine N-methyltransferase NSD2 (Homo sapiens), O96028 | NSD2 peptide methylation, 120 min; in the data active = inhibition above about 50%
Vif inh: HIV Vif self-association inhibitors, primary screen, imaging, HEK293T, single point; AID 602346, 2012; inhibition, % at 7.49 µM; HEK293T cells, Vif self-association by quenched fluorescence, 24 h; 340,000 compounds, 0.35% hits; in the data active = inhibition above about 50%, passing the limit was not always enough; inconclusive = no clear call, values can overlap the other calls; inactive = below about 31%
N-glyco inh: increase of ERlucT glycosylation luciferase signal, primary screen, N-linked glycosylation inhibitor project, D54 ERlucT cells, luminescence, set 2; 360,000 compounds, 0.23% hits; D54 ERlucT glycosylation luciferase reporter, 24 h; percent of 100 nM tunicamycin response; reporter increase, % at 12.5 µM;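 active = mean luciferase reporter signal, scaled so untreated is 0 and the glycosylation-blocking control 100, at or above a set limit in every replicate; inconclusive = mean reaches the limit but not every replicate does; inactive = mean below the limit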;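 note: luciferase carries N-glycosylation sites so blocking glycosylation raises the light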
CaV13 ICDI inh: Primary screen for inhibitors of IQ motif and Ca2+-dependent inactivation inhibitor domain binding in CACNA1D, Förster resonance energy transfer in living cells, …; HEK cells, CFP/YFP FRET ICDI-IQ, plate reader, 10 min; percent FRET-ratio fall versus neutral wells; inhibition, % at 12.3 µM; 340,000 compounds, 0.098% hits;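 active = mean replicate inhibition of at least 30% and at least 1% of replicates passing that level; inconclusive = only one of the two criteria is met; inactive = neither criterion is met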
DSG3 Ab inh: inhibitors of pemphigus antibody binding to DSG3, primary screen, biochemical, bead-based, flow cytometry, scFv-GFP | DSG3-coupled beads, scFv-anti-DSG3-GFP binding; stronger effect = lower value | binding (percent of control), % at 10 µM | 310,000 compounds, 0.48% hits;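 active = binding more than 3 SD below its plate's average and above zero; inconclusive = below that plate limit but binding exactly zero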
Target sequence (P32926 whole entry, looked up): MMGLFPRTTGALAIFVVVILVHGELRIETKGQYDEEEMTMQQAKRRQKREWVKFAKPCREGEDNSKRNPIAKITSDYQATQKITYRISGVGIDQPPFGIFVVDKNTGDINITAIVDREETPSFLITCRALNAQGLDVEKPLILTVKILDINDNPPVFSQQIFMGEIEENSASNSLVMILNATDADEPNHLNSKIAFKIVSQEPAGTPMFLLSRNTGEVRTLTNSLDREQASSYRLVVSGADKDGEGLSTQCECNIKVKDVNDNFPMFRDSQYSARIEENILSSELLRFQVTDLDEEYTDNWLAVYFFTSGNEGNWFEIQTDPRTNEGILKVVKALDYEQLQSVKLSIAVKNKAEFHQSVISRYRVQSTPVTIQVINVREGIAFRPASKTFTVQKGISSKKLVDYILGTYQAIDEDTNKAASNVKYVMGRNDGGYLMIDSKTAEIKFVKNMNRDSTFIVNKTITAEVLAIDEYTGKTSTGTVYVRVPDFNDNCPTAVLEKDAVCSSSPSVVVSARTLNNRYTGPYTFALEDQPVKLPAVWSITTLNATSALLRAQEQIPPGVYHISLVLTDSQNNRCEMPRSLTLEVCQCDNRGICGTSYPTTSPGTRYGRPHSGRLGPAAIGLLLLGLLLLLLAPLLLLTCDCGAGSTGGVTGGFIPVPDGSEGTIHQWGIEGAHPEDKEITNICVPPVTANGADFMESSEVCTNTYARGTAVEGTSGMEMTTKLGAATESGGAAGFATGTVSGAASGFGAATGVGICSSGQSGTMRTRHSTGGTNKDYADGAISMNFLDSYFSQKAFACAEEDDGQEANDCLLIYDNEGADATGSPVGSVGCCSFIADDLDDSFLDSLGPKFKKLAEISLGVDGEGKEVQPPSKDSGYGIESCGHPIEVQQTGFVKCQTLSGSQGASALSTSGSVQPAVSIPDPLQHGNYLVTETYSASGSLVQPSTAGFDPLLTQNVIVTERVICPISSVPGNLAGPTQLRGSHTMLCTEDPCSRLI
Large screens that a line does not name were inactive; ! = not active in a repeat.

O=C(CCc1ccccc1Cl)NC1CCCN(c2ccc(C(F)(F)F)cn2)C1 (stereo not drawn)	DSG3 Ab inh 82
COc1cc(C(=O)N/N=C/c2ccc3c(c2)c2ccccc2n3C)ccc1O	N-glyco inh 34 (no result: CaV13 ICDI inh)
O=c1c2ccccc2n(CC(O)CN2CCCCC2)c2ccccc12 (stereo not drawn)	CaV13 ICDI inh active (no result: Vif inh)
Cc1cc(NC(=O)CC(C)(C)C)nc2c1c(=O)oc1ccccc12	none
CCCCNS(=O)(=O)c1ccc2nc(-c3cccnc3)cc(C(=O)NCCOC)c2c1	none
Cc1ccc(-c2cc(C(=O)N3CCOCC3)c3cc(C)ccc3n2)cc1	none (no result: DSG3 Ab inh)
CN1CCN(C(=O)CNC(=O)C23CC4CC(CC(C4)C2)C3)CC1	none (no result: DSG3 Ab inh)
CC(=O)NC1=NN(C(C)=O)C(C)(c2ccco2)S1 (stereo not drawn)	Vif inh 51
CCC1=Nc2cc(C(=O)NCCN3CCOCC3)ccc2Sc2ccc(C)cc21	none
CCOC(=O)C1CCN(C2=C(NS(=O)(=O)c3ccc(Cl)cc3)C(=O)c3ccccc3C2=O)CC1	NSD2 HMT inh 67
CC(C)(C)OC(=O)N1CCC[C@H]1C(=O)NCc1ccc(Cl)cc1Cl	none
CCOc1ccc(OCC)c(S(=O)(=O)NCc2cccnc2)c1	none
N#Cc1ccc(-c2nc3ccc(Br)cn3c2Cc2cccc(F)c2)cc1	none (no result: ATG4B inh, NSD2 HMT inh, Vif inh, DSG3 Ab inh)
CCOC(=O)c1ccc(N=c2sc(C(=O)OC)cc(=O)n2Cc2ccco2)cc1	N-glyco inh 56 (no result: NSD2 HMT inh)
CCOc1ccc2nc(NCCNC(=O)CC)c(C#N)cc2c1	CaV13 ICDI inh 33
COc1ccc(C(=O)CSc2nc(=O)n3ccc(C)cc3n2)cc1	DSG3 Ab inh 57 (no result: ATG4B inh)
Cc1ccc(-c2cn(-c3ccc(OC(F)F)cc3)c3[n+]2CCCCC3)cc1	none
COc1ccc2[nH]c3c(c2c1)CCN1C(=O)C(CC(=O)NCc2cccc(C(F)(F)F)c2)C[C@H](C(=O)N2CCCCC2)[C@@]31C (stereo partly drawn)	DSG3 Ab inh 78.6 (no result: NSD2 HMT inh)
O=S(=O)(c1cccs1)N1CCN(c2ccccn2)CC1	DSG3 Ab inh 80
Cc1c(O)cc2c(c1O)C(=O)CC(c1ccc(O)cc1)O2 (stereo not drawn)	DSG3 Ab inh 77 (no result: NSD2 HMT inh, CaV13 ICDI inh)
O=C(/C=C/Nc1ccc(Oc2ccccc2)cc1)c1ccco1	DSG3 Ab inh 14.0
COc1ccc(-n2nc(C(=O)NCC(=O)NCCCN3CCOCC3)c3ccccc3c2=O)cc1Cl	none
O=C(CN1C(=O)c2ccccc2C1=O)OCC(=O)c1ccccc1	none
COc1ccc(CC(=O)Nc2cccc(-c3csc(C)n3)c2)cc1	DSG3 Ab inh -20 (no result: CaV13 ICDI inh)
O=[N+]([O-])c1ccc2[nH]c(O)c(N=NC3CCS(=O)(=O)C3)c2c1 (stereo not drawn)	DSG3 Ab inh 85
S=C(NCCSCc1ccc(Cl)cc1Cl)Nc1ccccc1	none
CN(C)c1ccc(C(=O)C=Cc2ccc([N+](=O)[O-])cc2)cc1	none (no result: ATG4B inh)
O=C(c1ccccc1F)N(Cc1ccccc1)C1CCS(=O)(=O)C1 (stereo not drawn)	none (no result: Vif inh, CaV13 ICDI inh)
COc1c(Br)cc(Br)cc1/C=N/NC(=O)c1cccnc1	N-glyco inh 30
Cc1nnc(SCC(=O)N2CCC(Cc3ccccc3)CC2)n(N)c1=O	none (no result: Vif inh, CaV13 ICDI inh, DSG3 Ab inh)
CCOc1ccccc1NC(=O)CCS(=O)(=O)c1ccc2c(c1)CC(C)N2C(C)=O (stereo not drawn)	none
Cc1ccc(S(=O)(=O)N(C)C)cc1NC(=O)COC(=O)COc1ccc2c(C)cc(=O)oc2c1	none
C=CCN1C(=O)c2ccc(C(=O)OCC(=O)Nc3ccc(S(N)(=O)=O)cc3)cc2C1=O	none
CCCn1c(NCc2cccs2)nc2ccccc21	none (no result: CaV13 ICDI inh)
CC(C)(C)c1ccc(-c2csc(NNC3=NCCCCC3)n2)cc1	none (no result: DSG3 Ab inh)
CC(C)CN(CCNC(=O)CN1N=C(c2ccc(Cl)cc2)CCC1=O)CC(C)C	none
Cc1cc(C(=O)NCc2cc(C(=O)O)oc2C)c(C)o1	none (no result: DSG3 Ab inh)
N#C/C(=C\c1ccc(-c2ccc([N+](=O)[O-])cc2)o1)C(=O)Nc1nc(-c2cccs2)cs1	none (no result: NSD2 HMT inh)
CN1\C(=C/C=C/C=C/C=[N+](C)C)C(C)(C)c2ccccc21	DSG3 Ab inh 66 (no result: NSD2 HMT inh)
CC(=O)NC(Cc1ccccc1F)C(=O)NC1CCN(C(=O)c2cnccn2)CC1 (stereo not drawn)	Vif inh 55
Cc1cnc(C(=O)N2CCN(S(=O)(=O)c3cc(C(F)(F)F)cc(C(F)(F)F)c3)CC2)cn1	DSG3 Ab inh -17
COc1ccc(CCNC(=S)N2CCC(C(=O)c3ccc(F)cc3)CC2)cc1OC	none
O=C(Cc1nnc(NC(=O)c2ccccc2)s1)N/N=C/c1ccc(O)cc1	none
CCOC(=O)C1CCN(S(=O)(=O)c2cccc(-c3cn4cc(C)ccc4n3)c2)CC1	Vif inh 64
COc1ccc(OC)c(-c2cc(C(=O)NCCCn3ccnc3)no2)c1	none
CC1=C(C(=O)Nc2ccccc2C)C(c2ccccc2)NC(=O)N1 (stereo not drawn)	none (no result: NSD2 HMT inh)
Cc1ccc(C(=O)CN(C(=O)c2ccc(Cl)c(Cl)c2)N2C(=O)C3CCCCC3C2=O)cc1C (stereo not drawn)	none
Cn1c(-c2ccccc2)c(/C=N/NC(=O)c2cccnc2)c2ccccc21	N-glyco inh 47
CCC(CC)C(=O)NCCc1ccc(S(N)(=O)=O)cc1	Vif inh 68.0
N[C@@H](Cc1cc(I)c(Oc2ccc(O)c(I)c2)c(I)c1)C(=O)O	ATG4B inh 84.4! (no result: NSD2 HMT inh)
COc1ccccc1Nc1ccc(N)cc1	DSG3 Ab inh 39
COC(=O)c1ccc(S(=O)(=O)c2ccc([N+](=O)[O-])cc2)cc1	none
Cc1cc(C)n(CCNC(=O)c2ccc3c(c2)OCO3)n1	DSG3 Ab inh inconclusive
O=C(Nc1ccccc1O)c1ccc(NS(=O)(=O)c2cccc3cccnc23)cc1	N-glyco inh 83.4 (no result: NSD2 HMT inh)
O=C(CCC(=O)NNC(=O)COc1ccc(Br)cc1)NCc1ccccc1	DSG3 Ab inh 1.9 (no result: NSD2 HMT inh)
Cc1cc(C)c(S(=O)(=O)NCCc2ccccc2)c(C)c1	none
CCCn1c(CCl)nc2cc(S(=O)(=O)N3CCOCC3)ccc21	none
CCCCN(C)CCCNC(=O)CN1N=C(c2ccc(Cl)cc2)CCC1=O	DSG3 Ab inh 75.2
O=C1NC(=O)/C(=C\c2ccc(O)cc2O)S1	NSD2 HMT inh 102
COCc1cc(C)nc(SCC(=O)Nc2cccc3cccnc23)c1C#N	DSG3 Ab inh 23 (no result: NSD2 HMT inh)
N[C@@H](Cc1cc(I)c(Oc2cc(I)c(O)c(I)c2)c(I)c1)C(=O)O	ATG4B inh 44.9 (no result: NSD2 HMT inh, Vif inh, N-glyco inh, CaV13 ICDI inh, DSG3 Ab inh)
O=C(CN1CCN(S(=O)(=O)c2ccccc2)CC1)NC1CC1	none
N=c1oc2cc(O)ccc2cc1C(=O)Nc1nc2ccccc2s1	CaV13 ICDI inh 81
O=C(NCCCN1CCOCC1)c1cc(-c2cccs2)on1	N-glyco inh 46

Compound activity: PubChem BioAssay, several laboratories
